This note sets out measurements from PubChem BioAssay AID602248 (The Scripps Research Institute Molecular Screening Center, 2012).

In all, about 360,000 compounds went through this assay and about 1,700 (0.47%) were called active. No stated cut-off is given here; in the data, active means activation above about 15%; inactive means the rest. The list comes from a sample in which actives are over-represented; it also holds similar structures and randomly drawn compounds.

The experiment in a line: counter-screen for M1 agonists: effect in parental CHO-K1 cells (AID 602248).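 Further: untransfected CHO-K1 host cells lacking M1 receptor as counterscreen.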 The following applies: Fluo-8 calcium fluorescence, at 3 µM, active compounds read high. On the technique in general: A counterscreen serves to expose hits that act by an unwanted route or on another target.
Consider `CCCCCCCCCCCCn1ccc(=N)cc1`, for which the activation is 31.4% (active).
The same measure for `CC(C)N(CC#CCC1(O)c2ccccc2-c2ccccc21)C(C)C`: 0.55% (inactive); for `COC(=O)C1=C(c2cccc(OCc3ccccc3)c2)C[C@@H]2CC[C@H]1N2C(=O)NNCc1ccccc1`: 0.39% (inactive); for `O=C1NC(=O)C(CCc2ccccn2)(Cc2cccc(Cl)c2Cl)C(=O)N1c1ccc(Br)cc1` (stereo not given): 4.3% (inactive).
The figure for `N=c1ccccn1Cc1ccccc1` is 15.6% (active); for `CN1CCN(C(=S)SCC(=O)Nc2ccc(Cl)cc2C(=O)c2ccccc2)CC1` it is 3.53% (inactive); for `Cc1cc(C(=O)OCC(=O)Nc2c(F)cccc2F)c(C)n1C1CC1` it is 0.33% (inactive).
The figure for `CN(C)C(=O)Oc1ccc(OCc2cccc[n+]2C)cc1` is -0.29% (inactive); for `CNC(=O)Nc1ccc(C(O)(C(=O)OC)C(F)(F)F)cc1` (stereo not given) it is 1.17% (inactive); for `CCN1CCN(c2nc3c(c(=O)[nH]2)CCC3)CC1` it is 0.18% (inactive).
With `CCOC(=O)CC1=C(C(=O)OCC)C2(C(=O)N1)C(C(=O)OC)=C(N)Oc1ccccc12` (stereo not given), the activation is -0.01% (inactive).
For the molecule `O=C(CCNS(=O)(=O)c1ccccc1)Nc1ccc(Cl)cc1C(=O)c1ccccc1`, the activation was 16% (active).
The same measure for `O=C(COC(=O)c1ccccc1)Nc1ccc(Cl)cc1C(=O)c1ccccc1`: 0.05% (inactive); for `CCCn1c(C(=O)c2ccccc2OC)nc2ccccc21`: -0.18% (inactive).
The same measure for `CC1=C2C(=O)C3C(CC=C4CC(OC5OC(O)C(O)C(O)C5CO)CCC43C)C2CCC12OC1CC(C)CNC1C2C` (stereo not given): 1.23% (inactive).
